Compound activity deposited in PubChem by several laboratories.
BCLXL inh: inhibitors of human Bcl-xL, primary screen, biochemical, fluorescence polarization, HTS; Bcl-2-like protein 1 (Homo sapiens), Q07817; GST-Bcl-xL / FITC-Bim BH3 peptide fluorescence polarization; hit rate 0.7% among 320,000; inhibition, % at 10.9 µM;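 active = inhibition above the mean of all tested compounds plus 3 SD, cutoff set per campaign, cut at about 30% in these data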;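 also: 0% = DMSO wells and 100% = unlabeled Bim-BH3 peptide competitor; inhibitors lower millipolarization by displacing the labeled peptide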
GLD-1 TGE inh: GLD-1/TGE RNA complex disruptors, primary screen, biochemical, fluorescence polarization; hit rate 0.44% among 320,000; inhibition, % at 5.96 µM; Female germline-specific tumor suppressor gld-1 (Caenorhabditis elegans), Q17339; purified GLD-1 + fluorescein TGE RNA; AID 2280, 2010;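 active = percent inhibition above a per-plate cutoff, the plate mean of test compounds plus 3 SD, cut at about 30% in these data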;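 also: 0% = DMSO wells with GLD-1 and probe and 100% = wells lacking GLD-1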
MCL1-BIM inh: inhibitors of MCL1 binding to BIM-BH3, primary screen, biochemical, fluorescence polarization | AID 2057, 2009 | hit rate 0.68% among 320,000 | inhibition, % at 10.9 µM | GST-MCL1 / FITC-Bim-BH3 fluorescence polarization | Induced myeloid leukemia cell differentiation protein Mcl-1 (Homo sapiens), Q07820;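 active = inhibition above the mean inhibition of all tested compounds plus 3 SD, set per campaign, cut at about 40% in these data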;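 also: 0% = DMSO wells and 100% = unlabeled Bim-BH3 peptide control; higher means more loss of mP so more displacement of Bim peptide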
MEX-5 binding: MEX-5 zinc finger RNA-binding disruptors – biochemical, C. elegans, fluorescence polarization, MLPCN library, primary screen | activity score (negative = inhibition of binding), % at 10 µM | MEX-5/FITC-TCR2 RNA binding; stronger effect = lower value | AID 1832, 2009 | hit rate 0.38% among 300,000 | Zinc finger protein mex-5 (Caenorhabditis elegans), Q9XUB2;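 active = inhibition past about -25% in most replicates, and total fluorescence under double the plate's negative control median, limit read from the data; inconclusive = replicates evenly split on the limit, or fluorescence at least double controls; inactive = too little inhibition in most replicates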;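 also: 0% = DMSO and -100% = 5 µM competing unlabeled TCR2 RNA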
EBV gp42 inh: Epstein-Barr virus gp42 inhibitors, primary screen, biochemical, uHTS, fluorescence polarization; Fluorescence polarization binding assay, mP read-out; inhibition, % (tested at 21.74 µM); hit rate 0.42% among 220,000; AID 1085, 2008; in the data active = inhibition above about 50%
eLon inh: inhibitors of E. coli Lon protease, primary screen, biochemical, fluorescence polarization; hit rate 0.42% among 360,000; inhibition, % at 7.94 µM; P0A9M0; purified E. coli Lon protease; AID 602123, 2011; in the data active = inhibition above about 13%, passing the limit was not always enough;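 also: 0% = enzyme with probe and DMSO and 100% = no enzyme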
Target sequence (P0A9M0 whole entry, looked up): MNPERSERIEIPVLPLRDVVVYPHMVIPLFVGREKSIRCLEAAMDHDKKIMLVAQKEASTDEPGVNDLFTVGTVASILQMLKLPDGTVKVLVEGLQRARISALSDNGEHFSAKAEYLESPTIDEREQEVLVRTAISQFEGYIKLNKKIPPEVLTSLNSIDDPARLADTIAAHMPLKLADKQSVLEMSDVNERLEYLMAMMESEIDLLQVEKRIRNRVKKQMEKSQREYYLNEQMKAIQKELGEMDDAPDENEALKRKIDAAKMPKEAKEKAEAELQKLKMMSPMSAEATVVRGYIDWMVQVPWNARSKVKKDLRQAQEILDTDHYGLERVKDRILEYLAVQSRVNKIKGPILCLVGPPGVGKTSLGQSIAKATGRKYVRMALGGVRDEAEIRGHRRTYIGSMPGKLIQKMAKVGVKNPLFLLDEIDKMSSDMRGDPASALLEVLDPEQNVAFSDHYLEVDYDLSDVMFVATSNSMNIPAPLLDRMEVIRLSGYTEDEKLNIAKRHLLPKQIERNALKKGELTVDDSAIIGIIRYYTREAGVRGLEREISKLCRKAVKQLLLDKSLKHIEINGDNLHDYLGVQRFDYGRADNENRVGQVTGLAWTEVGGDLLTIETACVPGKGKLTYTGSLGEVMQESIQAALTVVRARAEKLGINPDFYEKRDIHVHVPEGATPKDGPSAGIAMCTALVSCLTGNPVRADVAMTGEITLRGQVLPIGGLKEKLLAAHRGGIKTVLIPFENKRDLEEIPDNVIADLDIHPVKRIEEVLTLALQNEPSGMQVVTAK
Bcl-xL conf: Bcl-xL inhibitors blocking Bim BH3 binding, confirmation, counter-screen for MCL1 inhibitor project, biochemical, fluorescence polarization. shares compounds with MCL1-BIM inh. GST-Bcl-xL / FITC-Bim BH3 peptide FP binding. inhibition, % at 10.9 µM. hit rate 54% among 1,700. AID 2166, 2009;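 active = inhibition above a cutoff equal to the mean inhibition of all tested compounds plus 3 SD, cut at about 30% in these data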;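 also: 0% = DMSO wells and 100% = unlabeled Bim BH3 control peptide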
MCL1 inh confirm: inhibitors of MCL1 binding to BIM-BH3, confirmation, biochemical, fluorescence polarization, triplicate | shares compounds with MCL1-BIM inh | GST-MCL1 / FITC-Bim-BH3 fluorescence polarization | inhibition, % at 10.9 µM | hit rate 61% among 1,700 | AID 2168, 2009;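 active = inhibition above the average of all tested compounds plus 3 SD, cut at about 40% in these data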;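 also: 0% = DMSO wells and 100% = unlabeled Bim-BH3 control peptide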
GLD-1 TGE cf: GLD-1/TGE RNA binding inhibitors, retest, confirmation, biochemical, fluorescence polarization, triplicate; GLD-1/FL-TGE RNA fluorescence polarization; inhibition, % at 5.96 µM; AID 2459, 2010; shares compounds with GLD-1 TGE inh; hit rate 10% among 550;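 active = average inhibition across triplicates above the hit cutoff set in the primary screen, cut at about 32% in these data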;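 also: 0% = GLD-1 with RNA probe and DMSO and 100% = wells lacking GLD-1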
eLon confirm: E. coli Lon protease inhibitor retest, confirmation, biochemical, fluorescence polarization; shares compounds with eLon inh; purified E. coli Lon; inhibition, % at 7.94 µM; hit rate 31% among 1,400; in the data active = inhibition above about 16%;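 also: 0% = enzyme with probe and DMSO and 100% = no enzyme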
Numbers without * were called inactive; ? = inconclusive; · = no result given; + = active, no number. Shown are actives, neighbours in structure and some others; about 1.5% of the full set was active somewhere.

SMILES	BCLXL inh	GLD-1 TGE inh	MCL1-BIM inh	MEX-5 binding	EBV gp42 inh	eLon inh	Bcl-xL conf	MCL1 inh confirm	eLon confirm	others
NCC(O)c1cc(O)c(O)cc1F (centres undefined)	11.3	6.8	9.3	·	·	-8.9	·	·	·
COc1cc2c(cc1OC)-c1c(OC)c(OC)c(OC)c3ccnc(c13)C2=O	51.9*	40.8*	54.8*	-82.5*	33.3	·	58.6*	56.1*	·	GLD-1 TGE cf=41.0*
CN(C(=O)Cc1ccc(Cl)c(Cl)c1)C(CN1CCCC1)c1cccc(OCC(=O)O)c1 (centres undefined)	12.3	-0.5	6.9	·	·	-7.5	·	·	·
Cn1cc(C=C2C(=O)NC(=O)NC2=O)c2ccccc21	+	6.0	+	?	·	117.2*	+	+	+
N/C(=N\N=C/c1ccc(-c2ccc(O)c(C(=O)O)c2)o1)N[N+](=O)[O-]	23.3	-4.7	79.5*	-29.4*	31.9	4.2	29.4	81.5*	·
CN(C)C1CCc2[nH]c3c(F)cc(F)cc3c2C1 (centres undefined)	·	·	·	·	·	-0.8	·	·	·
CC(=O)n1cc(C=C2C(=O)NC(=O)NC2=O)c2ccccc21	2.5	2.8	-3.5	-3.8	·	-29.0	·	·	·
Nc1ccc2nonc2c1[N+](=O)[O-]	+	+	+	?	193.8*	193.5*	+	+	+	GLD-1 TGE cf=158.3*
CCN(CC)c1ccc(N=Cc2c(O)n(-c3ccc(OC)cc3)c(=O)[nH]c2=O)cc1	25.8	-3.0	41.5*	-34.4*	101.6*	-17.5	113.5*	26.4	·
O=[N+]([O-])c1ccc(N2CCCCCC2)c2nonc12	132.1*	137.7*	149.5*	?	·	61.4*	107.7*	113.4*	20.7*
Cc1ccc(N2C(=O)NC(=O)/C(=C\c3cccn3C(C)(C)C)C2=O)cc1	-6.6	-11.6	-21.3	-3.8	-4.6	-13.9	·	·	·
CN1CCc2cc3c(c4c2C1Cc1ccccc1-4)OCO3 (centres undefined)	165.5*	94.4*	+	?	·	148.2*	77.3*	86.8*	98.7*
C[n+]1c(-c2ccccc2)c2cc(N)ccc2c2ccc(N)cc21	155.5*	135.5*	+	-90.3*	·	154.1*	188.6*	+	76.0*
COc1ccc2c(c1)C1(C)CCN(C)CC(C1)C2O (centres undefined)	·	·	·	·	·	-5.6	·	·	·
CC1=C2CCC3C(CCC4=CC(=O)CCC43C)C2CC1 (centres undefined)	·	·	·	·	·	-2.6	·	·	·
Cc1ccc(C)c(NC(=S)NCCc2cnc[nH]2)c1	2.3	1.4	-0.8	-4.8	-3.1	2.4	·	·	·
COC(=O)C1C(C(=O)O)C2(Cl)C(Cl)=C(Cl)C1(Cl)C2(Cl)Cl (centres undefined)	·	·	·	·	·	-1.8	·	·	·
CN(c1ccc(O)cc1)c1ccc([N+](=O)[O-])c2nonc12	·	·	·	·	·	-10.1	·	·	·
